This note sets out measurements from publication PMC7862700, “An all-to-all approach to the identification of sequence-specific readers for epigenetic DNA modifications on cytosine”.

Common to all, as to assay: DAPPL (digital affinity profiling via proximity ligation, sequencing); 10 mM Tris-HCl pH 7.5, 50 mM NaCl, 1 mM DTT, 4% glycerol, room temperature, 30 min; GST-TFs on glutathione beads, 16-mer random dsDNA library, 0.1% formaldehyde crosslink after washing; high values mean tight binding
For assay [1], the target named is T1, FLI1 (Homo sapiens, UniProt Q01543 1-452).
T1 sequence: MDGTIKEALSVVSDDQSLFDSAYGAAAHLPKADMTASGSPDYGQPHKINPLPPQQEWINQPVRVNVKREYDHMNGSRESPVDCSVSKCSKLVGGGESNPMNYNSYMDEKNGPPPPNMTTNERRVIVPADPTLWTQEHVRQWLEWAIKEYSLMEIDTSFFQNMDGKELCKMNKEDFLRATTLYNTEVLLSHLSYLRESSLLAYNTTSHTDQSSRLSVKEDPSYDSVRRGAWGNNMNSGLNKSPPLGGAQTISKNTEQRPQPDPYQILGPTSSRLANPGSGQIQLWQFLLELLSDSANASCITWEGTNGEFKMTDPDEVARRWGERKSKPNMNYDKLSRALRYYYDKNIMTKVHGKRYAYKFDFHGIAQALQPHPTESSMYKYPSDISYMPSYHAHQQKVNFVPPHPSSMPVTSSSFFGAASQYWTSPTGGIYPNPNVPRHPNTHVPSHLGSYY
Particulars: protein: recombinant; tags: N-terminal GST; dsDNA, one strand shown. The procedure, abridged:
(§1)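 Beads coated with glutathione captured GST-fused human transcription factors that had been expressed in yeast, and the factors were then given DNA barcodes and pooled with a tag-only sample. The pools were incubated with 200 nmole of a random double-stranded 16-mer DNA library in Tris/NaCl/DTT/glycerol buffer for 30 min at room temperature, washed, crosslinked with 0.1% formaldehyde and proximity-ligated with BsaI/T4 ligase at 37 °C for 1 h. PCR amplification and Illumina NextSeq500 sequencing came last. Binding signal is each hexamer's read frequency for a factor divided by its frequency for the tag-only sample.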

The target of assay [2] is T2, ELK1 (Homo sapiens, UniProt P19419 1-428).
T2 sequence: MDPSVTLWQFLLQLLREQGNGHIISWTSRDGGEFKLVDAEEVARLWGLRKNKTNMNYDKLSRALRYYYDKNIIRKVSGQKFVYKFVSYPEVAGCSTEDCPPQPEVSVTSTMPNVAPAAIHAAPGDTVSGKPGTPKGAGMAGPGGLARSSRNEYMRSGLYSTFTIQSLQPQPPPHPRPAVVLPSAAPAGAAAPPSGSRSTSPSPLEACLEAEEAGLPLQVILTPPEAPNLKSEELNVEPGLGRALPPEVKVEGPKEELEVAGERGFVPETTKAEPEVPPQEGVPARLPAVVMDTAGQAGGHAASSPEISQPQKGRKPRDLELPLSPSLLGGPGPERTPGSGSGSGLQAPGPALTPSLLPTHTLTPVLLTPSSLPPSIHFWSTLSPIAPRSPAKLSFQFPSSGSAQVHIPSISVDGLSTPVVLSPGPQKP
Particulars: protein: recombinant; tags: N-terminal GST; dsDNA, one strand shown. The procedure, abridged: as §1

Assay [3] concerns the target T3, GABPA (Homo sapiens, UniProt Q06546 1-454).
T3 sequence: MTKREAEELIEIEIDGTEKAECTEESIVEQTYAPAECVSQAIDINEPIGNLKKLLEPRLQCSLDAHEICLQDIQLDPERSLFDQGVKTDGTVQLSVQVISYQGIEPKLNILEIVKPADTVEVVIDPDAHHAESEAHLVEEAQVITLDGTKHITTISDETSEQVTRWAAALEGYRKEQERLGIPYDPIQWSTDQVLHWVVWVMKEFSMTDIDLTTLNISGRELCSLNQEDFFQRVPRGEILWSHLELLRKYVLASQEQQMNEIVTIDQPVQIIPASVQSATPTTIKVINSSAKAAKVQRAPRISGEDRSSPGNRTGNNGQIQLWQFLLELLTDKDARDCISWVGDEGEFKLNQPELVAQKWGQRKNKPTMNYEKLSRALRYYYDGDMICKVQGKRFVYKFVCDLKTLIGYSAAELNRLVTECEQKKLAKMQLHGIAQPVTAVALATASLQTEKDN
Particulars: protein: recombinant; tags: N-terminal GST; dsDNA, one strand shown. The gist of the method: as §1

The target of assay [4] is T4, ERG (Homo sapiens, UniProt P11308 1-479).
T4 sequence: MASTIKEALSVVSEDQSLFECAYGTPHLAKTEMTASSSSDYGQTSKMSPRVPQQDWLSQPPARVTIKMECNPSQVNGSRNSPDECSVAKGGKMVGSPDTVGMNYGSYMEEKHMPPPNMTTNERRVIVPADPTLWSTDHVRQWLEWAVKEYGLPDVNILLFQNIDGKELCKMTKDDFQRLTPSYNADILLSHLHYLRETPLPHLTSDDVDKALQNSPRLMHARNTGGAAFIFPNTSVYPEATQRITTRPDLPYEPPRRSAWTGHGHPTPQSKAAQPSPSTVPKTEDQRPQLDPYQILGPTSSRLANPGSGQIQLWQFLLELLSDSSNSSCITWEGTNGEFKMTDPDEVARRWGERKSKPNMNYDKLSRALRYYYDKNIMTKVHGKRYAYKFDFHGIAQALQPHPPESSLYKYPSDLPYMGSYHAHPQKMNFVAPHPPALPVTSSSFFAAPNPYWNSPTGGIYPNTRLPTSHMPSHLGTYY
The note with it: protein: recombinant; tags: N-terminal GST; dsDNA, one strand shown. The gist of the method: as §1

Assay [5] concerns the target ELF1 (Homo sapiens, UniProt P32519 1-619). The note with it: protein: recombinant; tags: N-terminal GST; dsDNA, one strand shown. The gist of the method: as §1
Assay [6] addresses T5, EHF (Homo sapiens, UniProt Q9NZC4 1-300).
T5 sequence: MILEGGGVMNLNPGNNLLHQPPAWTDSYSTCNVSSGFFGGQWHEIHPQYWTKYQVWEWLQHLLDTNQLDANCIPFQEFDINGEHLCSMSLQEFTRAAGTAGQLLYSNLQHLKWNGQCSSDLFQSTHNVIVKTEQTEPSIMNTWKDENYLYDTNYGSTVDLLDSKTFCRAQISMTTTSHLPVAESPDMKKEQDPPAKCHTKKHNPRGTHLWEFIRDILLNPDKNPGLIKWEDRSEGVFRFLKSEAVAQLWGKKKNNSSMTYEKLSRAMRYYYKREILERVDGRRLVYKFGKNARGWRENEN
The note with it: protein: recombinant; tags: N-terminal GST; dsDNA, one strand shown. The procedure, abridged: as §1

In assay [7] the target is SPIB (Homo sapiens, UniProt Q01892 1-262). Particulars: protein: recombinant; tags: N-terminal GST; dsDNA, one strand shown. The procedure, abridged: as §1
Assay [8] concerns the target T6, ELK3 (Homo sapiens, UniProt P41970 1-407).
T6 sequence: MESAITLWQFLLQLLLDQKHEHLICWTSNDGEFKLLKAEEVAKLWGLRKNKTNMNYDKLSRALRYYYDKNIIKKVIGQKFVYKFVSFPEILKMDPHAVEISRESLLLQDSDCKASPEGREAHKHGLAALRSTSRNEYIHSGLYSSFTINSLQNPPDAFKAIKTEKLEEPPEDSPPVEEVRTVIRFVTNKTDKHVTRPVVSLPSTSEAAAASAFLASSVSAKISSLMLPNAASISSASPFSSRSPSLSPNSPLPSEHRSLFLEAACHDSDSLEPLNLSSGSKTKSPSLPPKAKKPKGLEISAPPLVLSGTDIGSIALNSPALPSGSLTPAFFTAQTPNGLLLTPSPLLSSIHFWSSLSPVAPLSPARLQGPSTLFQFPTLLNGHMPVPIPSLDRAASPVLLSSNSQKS
The note with it: protein: recombinant; tags: N-terminal GST; dsDNA, one strand shown. The procedure, abridged: as §1

Assay [9] concerns the target T7, FEV (Homo sapiens, UniProt Q99581 1-238).
T7 sequence: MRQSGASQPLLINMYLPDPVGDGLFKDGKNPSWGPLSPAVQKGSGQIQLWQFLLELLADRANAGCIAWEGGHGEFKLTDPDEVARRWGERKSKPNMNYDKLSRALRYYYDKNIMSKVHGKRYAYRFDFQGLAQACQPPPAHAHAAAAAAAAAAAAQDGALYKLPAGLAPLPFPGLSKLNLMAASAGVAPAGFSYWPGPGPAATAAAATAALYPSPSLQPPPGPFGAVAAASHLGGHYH
Particulars: protein: recombinant; tags: N-terminal GST; dsDNA, one strand shown. The gist of the method:
as §1

Assay [10] concerns the target ETV5 (Homo sapiens, UniProt P41161 1-510). Particulars: protein: recombinant; tags: N-terminal GST; dsDNA, one strand shown. The procedure, abridged:
as §1

Assay [11] deals with HSF1 (Homo sapiens, UniProt Q00613 1-529). The note with it: protein: recombinant; tags: N-terminal GST; chain copies: 3; dsDNA, one strand shown. The gist of the method:
as §1

The target in assay [12] is T8, SPIC (Homo sapiens, UniProt Q8N5J4 1-248).
T8 sequence: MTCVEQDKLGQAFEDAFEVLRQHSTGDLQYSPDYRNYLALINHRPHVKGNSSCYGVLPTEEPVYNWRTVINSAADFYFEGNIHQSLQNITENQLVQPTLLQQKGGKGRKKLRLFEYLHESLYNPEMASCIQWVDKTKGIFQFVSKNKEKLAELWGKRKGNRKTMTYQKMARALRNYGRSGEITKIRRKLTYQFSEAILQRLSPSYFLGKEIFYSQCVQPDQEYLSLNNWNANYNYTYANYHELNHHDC
The note with it: protein: recombinant; tags: N-terminal GST; dsDNA, one strand shown. The procedure, abridged: as §1

Assay [13] deals with ELF4 (Homo sapiens, UniProt Q99607 1-663). Particulars: protein: recombinant; tags: N-terminal GST; dsDNA, one strand shown. The gist of the method:
as §1

For assay [14], the target named is T9, ELK4 (Homo sapiens, UniProt P28324-2 1-405).
T9 sequence: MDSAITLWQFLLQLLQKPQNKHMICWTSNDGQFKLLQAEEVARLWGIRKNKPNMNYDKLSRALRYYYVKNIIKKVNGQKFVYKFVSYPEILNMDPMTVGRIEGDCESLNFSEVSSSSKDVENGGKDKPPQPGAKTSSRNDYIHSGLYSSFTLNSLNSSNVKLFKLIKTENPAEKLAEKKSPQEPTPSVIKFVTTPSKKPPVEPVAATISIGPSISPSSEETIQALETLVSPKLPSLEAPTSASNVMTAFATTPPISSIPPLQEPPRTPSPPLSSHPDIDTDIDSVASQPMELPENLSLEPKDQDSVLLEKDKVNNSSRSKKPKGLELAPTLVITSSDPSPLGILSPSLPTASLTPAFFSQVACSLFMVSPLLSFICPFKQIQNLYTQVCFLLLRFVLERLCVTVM
The note with it: protein: recombinant; tags: N-terminal GST; dsDNA, one strand shown. The procedure, abridged:
as §1

The target in assay [15] is T10, ELF3 (Homo sapiens, UniProt P78545 1-371).
T10 sequence: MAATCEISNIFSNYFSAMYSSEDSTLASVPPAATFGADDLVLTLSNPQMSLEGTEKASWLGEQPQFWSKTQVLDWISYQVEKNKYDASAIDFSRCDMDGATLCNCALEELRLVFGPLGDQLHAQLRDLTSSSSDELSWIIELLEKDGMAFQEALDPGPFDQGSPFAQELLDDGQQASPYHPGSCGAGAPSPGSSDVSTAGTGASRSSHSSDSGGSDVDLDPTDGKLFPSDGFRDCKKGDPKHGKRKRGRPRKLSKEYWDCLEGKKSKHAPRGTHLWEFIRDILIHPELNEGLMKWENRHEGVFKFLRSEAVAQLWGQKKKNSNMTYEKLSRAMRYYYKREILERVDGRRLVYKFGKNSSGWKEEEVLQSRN
Particulars: protein: recombinant; tags: N-terminal GST; dsDNA, one strand shown. The procedure, abridged:
as §1

For assay [16], the target named is CRX (Homo sapiens, UniProt O43186 1-299). The note with it: protein: recombinant; tags: N-terminal GST; dsDNA, one strand shown. The procedure, abridged: as §1
Assay [17] addresses ETV1 (Homo sapiens, UniProt P50549 1-477). Particulars: protein: recombinant; tags: N-terminal GST; dsDNA, one strand shown. The procedure, abridged:
as §1

ELF1, sequence (P32519 whole entry): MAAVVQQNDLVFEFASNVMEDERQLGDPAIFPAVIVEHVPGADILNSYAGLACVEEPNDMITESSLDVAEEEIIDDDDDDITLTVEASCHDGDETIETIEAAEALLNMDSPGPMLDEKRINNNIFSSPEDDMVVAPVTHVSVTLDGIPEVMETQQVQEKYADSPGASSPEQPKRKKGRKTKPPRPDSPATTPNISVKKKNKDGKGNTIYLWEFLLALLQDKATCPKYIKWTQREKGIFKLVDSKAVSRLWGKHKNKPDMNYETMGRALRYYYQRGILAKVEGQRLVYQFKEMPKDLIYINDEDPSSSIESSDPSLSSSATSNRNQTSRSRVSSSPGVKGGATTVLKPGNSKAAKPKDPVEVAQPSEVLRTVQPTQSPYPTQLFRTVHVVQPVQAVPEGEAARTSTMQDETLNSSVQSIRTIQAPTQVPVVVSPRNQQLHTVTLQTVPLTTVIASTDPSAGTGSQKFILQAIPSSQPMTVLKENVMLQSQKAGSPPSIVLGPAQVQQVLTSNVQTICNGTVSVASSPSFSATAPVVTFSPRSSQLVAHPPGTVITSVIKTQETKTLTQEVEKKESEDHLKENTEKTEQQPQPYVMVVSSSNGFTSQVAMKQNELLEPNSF
CRX, sequence (O43186 whole entry): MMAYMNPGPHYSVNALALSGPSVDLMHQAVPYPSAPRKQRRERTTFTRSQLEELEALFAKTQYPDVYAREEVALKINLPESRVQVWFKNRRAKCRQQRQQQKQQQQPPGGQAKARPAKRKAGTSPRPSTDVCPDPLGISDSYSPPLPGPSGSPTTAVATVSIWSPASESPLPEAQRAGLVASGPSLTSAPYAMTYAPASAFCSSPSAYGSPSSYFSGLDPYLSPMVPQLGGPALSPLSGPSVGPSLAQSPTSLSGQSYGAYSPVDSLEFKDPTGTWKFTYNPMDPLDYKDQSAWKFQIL
ETV1, sequence (P50549 whole entry): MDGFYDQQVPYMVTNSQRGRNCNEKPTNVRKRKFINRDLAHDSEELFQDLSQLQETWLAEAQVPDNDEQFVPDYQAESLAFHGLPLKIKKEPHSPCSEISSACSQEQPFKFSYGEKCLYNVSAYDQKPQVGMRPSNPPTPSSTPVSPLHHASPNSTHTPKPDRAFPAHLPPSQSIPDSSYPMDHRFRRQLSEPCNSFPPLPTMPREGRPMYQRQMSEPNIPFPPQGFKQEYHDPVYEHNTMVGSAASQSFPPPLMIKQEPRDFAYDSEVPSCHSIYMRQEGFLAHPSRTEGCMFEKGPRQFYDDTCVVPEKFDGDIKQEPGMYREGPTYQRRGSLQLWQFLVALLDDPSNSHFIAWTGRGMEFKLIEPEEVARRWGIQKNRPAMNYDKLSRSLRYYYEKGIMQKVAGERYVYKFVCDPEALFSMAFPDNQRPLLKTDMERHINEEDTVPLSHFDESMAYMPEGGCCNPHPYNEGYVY
ELF4, sequence (Q99607 whole entry): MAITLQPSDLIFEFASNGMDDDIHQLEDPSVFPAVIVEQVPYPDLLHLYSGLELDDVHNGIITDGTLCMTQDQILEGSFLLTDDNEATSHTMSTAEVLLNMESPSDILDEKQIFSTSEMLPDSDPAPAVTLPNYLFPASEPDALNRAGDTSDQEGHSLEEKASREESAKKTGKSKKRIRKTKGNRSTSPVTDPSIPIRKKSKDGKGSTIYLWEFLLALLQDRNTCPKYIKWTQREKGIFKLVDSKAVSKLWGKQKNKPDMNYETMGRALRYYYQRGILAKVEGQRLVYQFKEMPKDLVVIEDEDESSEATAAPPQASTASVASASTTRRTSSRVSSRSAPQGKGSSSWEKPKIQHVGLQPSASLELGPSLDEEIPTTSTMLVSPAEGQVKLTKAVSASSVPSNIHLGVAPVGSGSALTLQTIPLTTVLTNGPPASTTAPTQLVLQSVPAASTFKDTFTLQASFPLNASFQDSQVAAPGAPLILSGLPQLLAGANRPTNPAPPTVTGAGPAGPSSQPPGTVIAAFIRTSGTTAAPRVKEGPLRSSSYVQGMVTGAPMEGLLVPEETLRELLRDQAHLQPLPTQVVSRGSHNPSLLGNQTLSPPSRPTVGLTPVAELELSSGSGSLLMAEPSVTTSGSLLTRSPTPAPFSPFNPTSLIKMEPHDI
ETV5, sequence (P41161 whole entry): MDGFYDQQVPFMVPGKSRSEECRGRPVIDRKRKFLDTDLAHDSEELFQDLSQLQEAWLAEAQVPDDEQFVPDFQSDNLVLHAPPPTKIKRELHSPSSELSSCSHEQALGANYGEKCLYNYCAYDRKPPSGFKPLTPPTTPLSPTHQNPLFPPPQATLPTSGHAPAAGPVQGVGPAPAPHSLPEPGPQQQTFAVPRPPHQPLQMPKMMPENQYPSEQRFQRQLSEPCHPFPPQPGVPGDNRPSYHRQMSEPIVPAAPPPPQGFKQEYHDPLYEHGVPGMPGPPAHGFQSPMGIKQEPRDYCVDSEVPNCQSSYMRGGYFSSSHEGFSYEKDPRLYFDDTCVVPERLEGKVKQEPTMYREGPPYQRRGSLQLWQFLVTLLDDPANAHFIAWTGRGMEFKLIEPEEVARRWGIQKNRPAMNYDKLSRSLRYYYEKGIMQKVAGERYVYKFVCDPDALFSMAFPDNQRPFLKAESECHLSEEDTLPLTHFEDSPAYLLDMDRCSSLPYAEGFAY
HSF1, sequence (Q00613 whole entry): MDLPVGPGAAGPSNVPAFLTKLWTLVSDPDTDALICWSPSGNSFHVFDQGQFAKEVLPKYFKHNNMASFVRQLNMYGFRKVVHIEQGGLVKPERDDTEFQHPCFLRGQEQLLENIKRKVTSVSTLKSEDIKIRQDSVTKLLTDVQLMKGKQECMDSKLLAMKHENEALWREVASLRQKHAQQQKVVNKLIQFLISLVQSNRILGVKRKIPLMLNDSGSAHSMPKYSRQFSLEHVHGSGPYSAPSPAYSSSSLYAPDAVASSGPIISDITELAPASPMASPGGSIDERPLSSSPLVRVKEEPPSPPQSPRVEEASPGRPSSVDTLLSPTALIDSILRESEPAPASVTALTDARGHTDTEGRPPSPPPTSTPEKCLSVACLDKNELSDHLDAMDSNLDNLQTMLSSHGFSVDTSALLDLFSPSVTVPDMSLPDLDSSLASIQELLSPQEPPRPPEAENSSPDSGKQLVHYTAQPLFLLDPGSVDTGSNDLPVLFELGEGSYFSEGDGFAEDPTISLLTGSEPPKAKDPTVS
SPIB, sequence (Q01892 whole entry): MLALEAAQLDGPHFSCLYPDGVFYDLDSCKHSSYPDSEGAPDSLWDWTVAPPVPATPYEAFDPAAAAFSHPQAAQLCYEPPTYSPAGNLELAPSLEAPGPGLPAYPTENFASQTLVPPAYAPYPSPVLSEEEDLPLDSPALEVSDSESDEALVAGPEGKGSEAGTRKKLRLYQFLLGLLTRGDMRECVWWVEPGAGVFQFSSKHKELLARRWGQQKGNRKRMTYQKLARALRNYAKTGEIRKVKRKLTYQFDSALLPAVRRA

As to TGCTTA, the binding signal in assay [1] is 1.04 fold enrichment (6-mer frequency, TF over GST control); in [2], 1.06 fold enrichment (6-mer frequency, TF over GST control); in assay [3] it was 1.21 fold enrichment (6-mer frequency, TF over GST control); in assay [4], 1.15 fold enrichment (6-mer frequency, TF over GST control); in assay [5], 1.13 fold enrichment (6-mer frequency, TF over GST control); in assay [6], 1.08 fold enrichment (6-mer frequency, TF over GST control). In addition, the binding signal in assay [7] was 1.06 fold enrichment (6-mer frequency, TF over GST control); in assay [8], 1 fold enrichment (6-mer frequency, TF over GST control); in assay [9] it was 1.03 fold enrichment (6-mer frequency, TF over GST control); in assay [10], 1.09 fold enrichment (6-mer frequency, TF over GST control); in assay [11], 1.33 fold enrichment (6-mer frequency, TF over GST control); in assay [12], 1.32 fold enrichment (6-mer frequency, TF over GST control). Besides, the binding signal in assay [13] was 1.11 fold enrichment (6-mer frequency, TF over GST control); in assay [14], 1.04 fold enrichment (6-mer frequency, TF over GST control); in assay [15], 1.09 fold enrichment (6-mer frequency, TF over GST control); in assay [16], 1.78 fold enrichment (6-mer frequency, TF over GST control); in [17], 1.11 fold enrichment (6-mer frequency, TF over GST control).
